Results on eight molecules are retold here after PubChem BioAssay (NCI).

Compounds without any hit were thinned out: in the full panel of roughly 83,000, 20% have a hit.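 Single-dose data. Exposure time 48 hours. Values below 10 considered active.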 Values without a mark were called inactive. Activity calls are given as the source filed them.

Among the test systems are SK-MEL-2 melanoma; EKVX NSCLC; SN12C renal; UO-31 renal; TK-10 renal; ACHN renal; CAKI-1 renal; A498 renal; CCRF-CEM leukemia; MOLT-4 leukemia; SR leukemia; OVCAR-8 ovarian; OVCAR-5 ovarian; OVCAR-4 ovarian; SK-OV-3 ovarian; OVCAR-3 ovarian; HS 578T breast; NCI/ADR-RES ovarian; IGROV1 ovarian.
What all share (assay): NCI-60 one-dose screen, 48 h (100 = growth as untreated, 0 = no growth, -100 = all killed)
What all share (conditions): 10 µM unless noted

As to `COc1cc(/C=C/c2ccccc2)cc(OC)c1`, the growth in the assay with SK-MEL-2 melanoma is 93.7%; in the assay with EKVX NSCLC, 78.9%; with SN12C renal, 100%; with UO-31 renal, 80.1%; in the assay on TK-10 renal, 95.9%; with ACHN renal, 96.6%. Further, the growth in the assay with CAKI-1 renal is 81.3%; in the assay on A498 renal it was 88.7%; in the assay on CCRF-CEM leukemia, 108%; in the assay with MOLT-4 leukemia it was 89.3%; with SR leukemia, 86.7%; with OVCAR-8 ovarian, 97.7%. The growth in the assay with OVCAR-5 ovarian was 95.6%; in the assay on OVCAR-4 ovarian, 105%; in the assay with SK-OV-3 ovarian, 106%; in the assay on OVCAR-3 ovarian, 105%; in the assay with HS 578T breast, 104%; with NCI/ADR-RES ovarian, 99.6%.
For `COc1ccc(/C=C2\Oc3cc(OCCN4CCC(Cc5ccccc5)CC4)ccc3C2=O)cc1OC`, the growth in the assay on SK-MEL-2 melanoma is 104%; in the assay with EKVX NSCLC, 70.4%; with SN12C renal, 65.6%; in the assay on UO-31 renal it was 51.9%; in the assay with TK-10 renal, 95.3%; in the assay with ACHN renal, 96.8%. In addition, the growth in the assay with CAKI-1 renal was 74.2%; in the assay on A498 renal, 69.7%; in the assay on CCRF-CEM leukemia, 55.9%; with MOLT-4 leukemia it was 46.7%; in the assay with SR leukemia, -1.05% (active); in the assay on OVCAR-8 ovarian, 39.1%. In addition, the growth with OVCAR-5 ovarian was 93.4%; with OVCAR-4 ovarian, 79.3%; with SK-OV-3 ovarian, 87.8%; with IGROV1 ovarian, 82.1%; in the assay with HS 578T breast it was 74.6%; in the assay on NCI/ADR-RES ovarian, 70.9%.
For `NCCOc1ncccc1/C=C1\c2ccccc2-c2ccc(C(F)F)cc21`, the growth with SK-MEL-2 melanoma is 115%; in the assay on EKVX NSCLC, 79.7%; in the assay on SN12C renal, 16.8%; with UO-31 renal, 31.1%; in the assay with TK-10 renal it was 86.6%; with ACHN renal, 4.83% (active). The growth with CAKI-1 renal is 35.5%; in the assay on A498 renal it was 47.5%; with CCRF-CEM leukemia it was 6.32% (active); with MOLT-4 leukemia, 2.92% (active); in the assay on SR leukemia, 2.72% (active); with OVCAR-8 ovarian, 56.4%. Moreover, the growth in the assay on OVCAR-5 ovarian is 69.6%; in the assay with OVCAR-4 ovarian it was 83.9%; with SK-OV-3 ovarian, 64.3%; with IGROV1 ovarian it was 32.5%; in the assay with HS 578T breast, 53.4%; with NCI/ADR-RES ovarian, 57.4%.
Regarding `Cc1c(C(=O)/C=C/Nc2c(Cl)cc(S(N)(=O)=O)cc2Cl)sc2nc3ccccc3n12`, the growth in the assay with SK-MEL-2 melanoma is 109%; in the assay on EKVX NSCLC, 106%; with SN12C renal, 102%; in the assay on UO-31 renal, 89.2%; in the assay on TK-10 renal, 111%; with ACHN renal, 99%. For the same molecule, the growth is 98.5% in the assay with CAKI-1 renal; 101% in the assay on A498 renal; 102% in the assay on CCRF-CEM leukemia; 106% in the assay on MOLT-4 leukemia; 110% in the assay with SR leukemia; 101% in the assay with OVCAR-8 ovarian. Further, the growth with OVCAR-5 ovarian was 106%; in the assay with OVCAR-4 ovarian it was 116%; in the assay with SK-OV-3 ovarian, 111%; in the assay with IGROV1 ovarian, 111%; in the assay on HS 578T breast, 105%; with NCI/ADR-RES ovarian, 110%.
`CCOC(=O)c1cn2ncnc(Oc3ccc(NC(=O)NCCN4CCOCC4)c(Cl)c3)c2c1C`: the growth is 113% with SK-MEL-2 melanoma; 96.3% with EKVX NSCLC; 95.8% in the assay on SN12C renal; 80.8% in the assay on UO-31 renal; 98% with TK-10 renal; 99.5% with ACHN renal. Moreover, the growth in the assay on CAKI-1 renal was 87.7%; in the assay on A498 renal, 85.2%; with CCRF-CEM leukemia it was 96.6%; in the assay on MOLT-4 leukemia, 106%; in the assay with SR leukemia, 105%; with OVCAR-8 ovarian, 101%. Moreover, the growth with OVCAR-5 ovarian was 96.4%; in the assay with OVCAR-4 ovarian, 96.3%; in the assay with SK-OV-3 ovarian, 92.2%; with OVCAR-3 ovarian, 105%; with HS 578T breast it was 91.4%; with NCI/ADR-RES ovarian it was 101%.
Turning to `Cc1ccc(-c2nc(N3CCN(C(=O)Nc4ccc(Cl)c(C(F)(F)F)c4)CC3)c3ccccc3n2)cc1`, the growth with SK-MEL-2 melanoma is 96.5%; in the assay with EKVX NSCLC it was 79.4%; in the assay on SN12C renal, 74.8%; with UO-31 renal, 53.6%; in the assay on TK-10 renal, 93.7%; in the assay with ACHN renal it was 71.5%. Moreover, the growth in the assay on CAKI-1 renal was 53.6%; in the assay with A498 renal, 45.9%; with CCRF-CEM leukemia, 65.8%; with MOLT-4 leukemia it was 49.2%; in the assay with SR leukemia it was 75%; in the assay with OVCAR-8 ovarian it was 73.6%. Further, the growth was 86.9% with OVCAR-5 ovarian; 77.8% with OVCAR-4 ovarian; 81.7% in the assay with SK-OV-3 ovarian; 74.8% in the assay on OVCAR-3 ovarian; 82.2% in the assay with HS 578T breast; 69.1% with NCI/ADR-RES ovarian.
Regarding `CCC(C)(c1cc(C(C)(C)C)c(O)c(C(C)(C)C)c1)c1cc(C(C)(C)C)c(O)c(C(C)(C)C)c1`, the growth was 96.2% with SK-MEL-2 melanoma; 107% in the assay on EKVX NSCLC; 101% in the assay with SN12C renal; 92.2% in the assay on UO-31 renal; 97.3% with TK-10 renal; 101% in the assay on ACHN renal. The growth with CAKI-1 renal is 94.2%; with A498 renal it was 101%; with CCRF-CEM leukemia, 98.9%; with MOLT-4 leukemia, 100%; in the assay on SR leukemia it was 90.4%; in the assay with OVCAR-8 ovarian, 102%. Also, the growth was 94.5% in the assay on OVCAR-5 ovarian; 103% in the assay on OVCAR-4 ovarian; 100% in the assay on SK-OV-3 ovarian; 109% with OVCAR-3 ovarian; 97% with HS 578T breast; 102% in the assay with NCI/ADR-RES ovarian.
For the molecule `CCCCC[C@H](O)C/C=C1/C(=O)C=C[C@@H]1C/C=C\CCCC(=O)OC`, the growth in the assay with SK-MEL-2 melanoma is 89.2%; with EKVX NSCLC, 103%; in the assay on SN12C renal it was 11.5%; in the assay with UO-31 renal, 81.5%; with TK-10 renal, 82.3%; in the assay with ACHN renal it was 75.9%. The growth with CAKI-1 renal is 60.5%; in the assay with A498 renal it was 97.5%; in the assay on CCRF-CEM leukemia it was 2.62% (active); with MOLT-4 leukemia it was 20.2%; in the assay with SR leukemia it was 0.159% (active); with OVCAR-8 ovarian, 13.8%. Further, the growth was 129% with OVCAR-5 ovarian; 83.9% in the assay with OVCAR-4 ovarian; 118% in the assay with SK-OV-3 ovarian; 11.6% in the assay with OVCAR-3 ovarian; 88% with HS 578T breast; 18.7% with NCI/ADR-RES ovarian.
